Results reported in PubChem BioAssay (NCATS).
Results filed as inconclusive are left out. Entries that show only a call come without a potency. Active and inactive are the calls of the source. The call rests on the fitted dose curve.

Assay: Cytotoxicity counterscreen for inhibitors of SARS-CoV-2 cell entry (AID 1645845); further: nearly all actives have a fitted effect of over 50% in size
Settings: cell viability (SARS-CoV-2 entry assay cells); series mostly up to 57.1 µM
Outline: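 HEK293-ACE2 cells (Expi293F stably expressing human ACE2) seeded overnight, then compound for 1 h plus 48 h at 37C. Viability as ATP content by luminescence; normalized to wells with cells and media-only wells.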
Potency means the concentration at half of the fitted maximal effect.

SMILES	Potency
Cn1cc(-c2ccc(-c3cncc(Cl)c3N3CCC4(CCNC4=O)CC3)cc2)cn1	inactive
Cc1cc(C)c(CNC(=O)c2cc(-c3ccc(N4CCN(C)CC4)nc3)cc3c2c(C)cn3C(C)C)c(=O)[nH]1	inactive
CNC(=O)c1ccc2c(C(=Nc3cccc(CN(C)C)c3)c3ccccc3)c(O)[nH]c2c1	inactive
O=C1NC(=O)/C(=C\c2ccc(-c3ccc(F)cc3)o2)S1	inactive
CCCC[C@@H](C=O)NC(=O)[C@H](CC(C)C)NC(=O)OCc1ccccc1	inactive
CN1CCN(c2ccc(C(=O)Nc3n[nH]c4ccc(Cc5cc(F)cc(F)c5)cc34)c(NC3CCOCC3)c2)CC1	31.6 µM (active)
CC#C[C@@H](CC(=O)O)c1ccc(OCc2cccc(-c3ccc(C(F)(F)F)cc3)c2)cc1	inactive
Cc1ncc(NC(=O)c2ccc(CN3CCN(C)CC3)c(C(F)(F)F)c2)cc1Nc1nccc(-c2cccnc2)n1	inactive
CNCc1ccc(-c2cc(-c3nc(-c4ccc(S(=O)(=O)C(C)C)cc4)cnc3N)on2)cc1	inactive
O=C(NCc1ccccc1)[C@H](Cc1ccccc1)NC(=O)[C@H]1O[C@@H]1C(=O)NCCc1ccc(O)cc1	inactive
Cc1nc(C)c(CN2CCN(C(c3ccc(F)cc3)c3ccc(F)cc3)CC2)nc1C	inactive
c1ccc(-c2ccc(CNc3nc(-c4ccccn4)nnc3-c3ccccc3)cc2)cc1	14.1 µM (active)
CC[C@H](NC(=O)[C@H](CS(=O)(=O)CC1CC1)N[C@@H](c1ccc(F)cc1)C(F)(F)F)C(=O)C(=O)NC1CC1	inactive
Nc1nc(OC(c2ccc(-c3cccc(F)c3)cc2)C(F)(F)F)cc(-c2ccc(C[C@H](N)C(=O)O)cc2)n1 (some centres not stated)	inactive
C/C(=N\NC(=O)c1cccc(S(=O)(=O)N2CCOCC2)c1)c1cc(Cl)ccc1O	inactive
CONC(=O)Nc1ccc(-c2sc3c(c2CN(C)Cc2ccccc2)c(=O)n(-c2ccccc2)c(=O)n3Cc2c(F)cccc2F)cc1	inactive
CCCN1CCN(c2ccc(C(=O)NC3(C(=O)NCC#N)CCCCC3)cc2)CC1	inactive
Nc1nc(Nc2ccc3c(c2)CC[C@@H](N2CCCC2)CC3)nn1-c1cc2c(nn1)-c1ccccc1CCC2	inactive
C=CC(=O)N[C@H]1CCOC[C@H]1Nc1ncc2cc(-c3c(Cl)c(OC)cc(OC)c3Cl)ccc2n1	inactive

Assay: Primary qHTS to identify inhibitors of SARS-CoV-2 cell entry (AID 1645846); further: nearly all actives have a fitted effect of over 45% in size
Settings: SARS-CoV-2 pseudovirus cell entry assay, luminescence; activity change, negative = inhibition: at 57.1 µM (top of the series) unless noted
Outline: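 Entry measured by luciferase signal 48 h after adding SARS-CoV-2-S pseudotyped MLV particles to HEK293-ACE2 cells preincubated 1 h with compounds. Normalisation: bald particles and spike particles.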

SMILES	activity change, negative = inhibition [%]	Potency
O=C1Nc2nc(-c3c(O)cccc3OCC3CC3)cc([C@@H]3CCCNC3)c2CO1	-96.7	
Cc1cc(C)c(CNC(=O)c2cc(-c3ccc(N4CCN(C)CC4)nc3)cc3c2c(C)cn3C(C)C)c(=O)[nH]1	-89.9	
O=C1NC(=O)/C(=C\c2ccc(-c3ccc(F)cc3)o2)S1		inactive
CCCC[C@@H](C=O)NC(=O)[C@H](CC(C)C)NC(=O)OCc1ccccc1	-89.9	
COCCNCc1ccc(-c2cc3nccc(Oc4ccc(NC(=O)C5(C(=O)Nc6ccc(F)cc6)CC5)cc4F)c3s2)nc1	-25.9	
CN1CCN(c2ccc(C(=O)Nc3n[nH]c4ccc(Cc5cc(F)cc(F)c5)cc34)c(NC3CCOCC3)c2)CC1		28.2 µM (active)
c1ccc2c(-c3cnn4cc(-c5ccc(OCCN6CCOCC6)cc5)cnc34)ccnc2c1		inactive
CNCc1ccc(-c2cc(-c3nc(-c4ccc(S(=O)(=O)C(C)C)cc4)cnc3N)on2)cc1	-25.7	
Nc1nc(OC(c2ccc(-c3cccc(F)c3)cc2)C(F)(F)F)cc(-c2ccc(C[C@H](N)C(=O)O)cc2)n1 (some centres not stated)		inactive
Cc1cc2cc(Oc3ccnc(Nc4cccc(CS(=O)(=O)NCCN(C)C)c4)n3)ccc2[nH]1		35.5 µM (active)
Cc1cccc(/C=N/Nc2cc(N3CCOCC3)nc(OCCc3ccccn3)n2)c1	-96.7	
CCCCNc1ncc2c(-c3ccc(CN4CCN(C)CC4)cc3)cn(C3CCC(O)CC3)c2n1 (configuration not stated)		14.1 µM (active)
Nc1nc(Nc2ccc3c(c2)CC[C@@H](N2CCCC2)CC3)nn1-c1cc2c(nn1)-c1ccccc1CCC2		12.6 µM (active)
